Measured values from the supplement of paper PMC11732987, “Enantioselective OTUD7B fragment discovery through chemoproteomics screening and high-throughput optimisation” (Communications Chemistry, 2025).

Key:
Assay in all cases: log2 ratio of Biotin-Ahx-Ub-VS probe labelling (fragment/DMSO); higher = less target engagement (more negative = stronger competition), active = hit call of the paper (q ≤ 0.05, log2 ratio ≤ -1)
Conditions in all cases: compound concentration: 200 uM; treatment time: 3 h
ALG13 = target: T1, ALG13 (UniProt Q9NP73)
T1 sequence (whole entry): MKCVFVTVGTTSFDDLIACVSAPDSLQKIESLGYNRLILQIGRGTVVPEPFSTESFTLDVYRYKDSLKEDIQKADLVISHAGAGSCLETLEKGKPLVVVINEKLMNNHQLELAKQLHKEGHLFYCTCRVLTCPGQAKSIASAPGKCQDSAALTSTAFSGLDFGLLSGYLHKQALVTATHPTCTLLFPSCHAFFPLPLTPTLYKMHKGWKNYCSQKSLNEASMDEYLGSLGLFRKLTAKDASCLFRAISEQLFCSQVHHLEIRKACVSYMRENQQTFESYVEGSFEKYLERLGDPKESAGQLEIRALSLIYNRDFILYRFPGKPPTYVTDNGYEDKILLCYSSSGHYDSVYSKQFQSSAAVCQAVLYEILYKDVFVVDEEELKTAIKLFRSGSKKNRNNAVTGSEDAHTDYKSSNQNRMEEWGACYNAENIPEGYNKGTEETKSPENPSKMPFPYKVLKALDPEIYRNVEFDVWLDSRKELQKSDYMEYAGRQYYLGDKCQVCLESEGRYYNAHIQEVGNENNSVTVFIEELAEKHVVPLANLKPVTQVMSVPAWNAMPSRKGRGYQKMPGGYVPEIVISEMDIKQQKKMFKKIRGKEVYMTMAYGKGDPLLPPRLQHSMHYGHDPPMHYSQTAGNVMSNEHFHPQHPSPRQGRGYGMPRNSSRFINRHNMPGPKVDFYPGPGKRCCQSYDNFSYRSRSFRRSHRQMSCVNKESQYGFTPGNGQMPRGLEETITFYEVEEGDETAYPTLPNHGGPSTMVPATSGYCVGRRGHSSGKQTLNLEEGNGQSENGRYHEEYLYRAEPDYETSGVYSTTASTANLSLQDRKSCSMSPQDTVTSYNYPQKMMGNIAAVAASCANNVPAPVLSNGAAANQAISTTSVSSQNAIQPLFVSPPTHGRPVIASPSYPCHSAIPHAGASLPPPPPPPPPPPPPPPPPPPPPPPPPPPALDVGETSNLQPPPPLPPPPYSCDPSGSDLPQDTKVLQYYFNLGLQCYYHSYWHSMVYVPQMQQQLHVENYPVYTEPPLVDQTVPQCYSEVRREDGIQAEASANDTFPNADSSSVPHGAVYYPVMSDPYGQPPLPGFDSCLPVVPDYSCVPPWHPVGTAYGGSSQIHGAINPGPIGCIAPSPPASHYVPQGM
Method in brief: (§1)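 HEK293T lysate (495 µg per sample, in Tris/CHAPS/IGEPAL buffer with protease inhibitors) was exposed in triplicate for 3 h to fragment at 200 µM or to vehicle, then to Biotin-Ahx-Ub-VS at 0.5 µM final for 1 h. Labelled DUBs were enriched on NeutrAvidin, digested with LysC and trypsin, and analysed by diaPASEF LC-MS/MS. Spectronaut label-free quantities were normalised to the global median, and values are average log2 ratios of fragment over vehicle from an unpaired t-test. Only proteins with ≥2 unique peptides were used.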

ATXN3 = ATXN3 (UniProt P54252)
Chain of ATXN3 (P54252 whole entry): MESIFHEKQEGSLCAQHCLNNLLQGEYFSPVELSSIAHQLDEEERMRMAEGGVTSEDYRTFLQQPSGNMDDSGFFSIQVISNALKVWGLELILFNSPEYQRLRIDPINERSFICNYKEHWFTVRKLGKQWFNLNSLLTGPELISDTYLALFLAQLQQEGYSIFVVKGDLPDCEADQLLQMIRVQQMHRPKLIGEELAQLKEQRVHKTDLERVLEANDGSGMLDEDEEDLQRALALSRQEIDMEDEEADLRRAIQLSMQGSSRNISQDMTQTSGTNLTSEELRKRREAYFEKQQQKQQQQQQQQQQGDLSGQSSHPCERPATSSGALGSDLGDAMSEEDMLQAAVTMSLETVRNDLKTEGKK
Method in brief: as §1

BAP1 = target: T2, BAP1 (UniProt Q92560)
T2 sequence (whole entry): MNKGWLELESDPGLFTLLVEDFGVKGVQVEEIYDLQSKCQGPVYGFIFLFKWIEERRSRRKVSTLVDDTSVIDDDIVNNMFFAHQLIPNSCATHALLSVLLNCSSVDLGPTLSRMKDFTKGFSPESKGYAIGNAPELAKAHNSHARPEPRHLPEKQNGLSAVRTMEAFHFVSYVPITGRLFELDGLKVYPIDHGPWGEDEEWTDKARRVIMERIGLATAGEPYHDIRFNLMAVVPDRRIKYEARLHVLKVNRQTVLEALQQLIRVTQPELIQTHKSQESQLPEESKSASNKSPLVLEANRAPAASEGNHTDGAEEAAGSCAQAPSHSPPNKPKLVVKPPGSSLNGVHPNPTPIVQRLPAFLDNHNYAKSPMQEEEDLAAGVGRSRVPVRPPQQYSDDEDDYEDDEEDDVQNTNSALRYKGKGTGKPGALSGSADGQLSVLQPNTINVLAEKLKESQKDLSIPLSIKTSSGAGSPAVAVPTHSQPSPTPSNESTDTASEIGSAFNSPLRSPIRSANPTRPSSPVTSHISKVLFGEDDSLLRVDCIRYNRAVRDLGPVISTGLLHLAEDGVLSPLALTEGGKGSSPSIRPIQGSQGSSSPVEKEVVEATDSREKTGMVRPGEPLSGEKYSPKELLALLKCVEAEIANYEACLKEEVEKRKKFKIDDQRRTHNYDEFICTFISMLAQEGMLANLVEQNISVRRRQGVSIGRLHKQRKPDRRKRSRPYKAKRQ
Method in brief: as §1

EIF3F = EIF3F (UniProt O00303)
Chain of EIF3F (O00303 whole entry): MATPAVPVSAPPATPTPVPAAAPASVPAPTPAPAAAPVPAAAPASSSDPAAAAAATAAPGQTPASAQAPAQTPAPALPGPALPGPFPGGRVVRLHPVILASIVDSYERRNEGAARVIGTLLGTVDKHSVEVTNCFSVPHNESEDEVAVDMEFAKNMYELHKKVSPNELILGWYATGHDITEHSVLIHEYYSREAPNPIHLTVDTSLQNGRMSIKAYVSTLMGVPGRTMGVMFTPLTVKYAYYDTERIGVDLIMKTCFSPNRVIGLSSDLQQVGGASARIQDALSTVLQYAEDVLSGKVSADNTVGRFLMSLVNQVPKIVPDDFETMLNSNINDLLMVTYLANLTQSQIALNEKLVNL
Method in brief: as §1

EIF3H = EIF3H (UniProt O15372)
Chain of EIF3H (O15372 whole entry): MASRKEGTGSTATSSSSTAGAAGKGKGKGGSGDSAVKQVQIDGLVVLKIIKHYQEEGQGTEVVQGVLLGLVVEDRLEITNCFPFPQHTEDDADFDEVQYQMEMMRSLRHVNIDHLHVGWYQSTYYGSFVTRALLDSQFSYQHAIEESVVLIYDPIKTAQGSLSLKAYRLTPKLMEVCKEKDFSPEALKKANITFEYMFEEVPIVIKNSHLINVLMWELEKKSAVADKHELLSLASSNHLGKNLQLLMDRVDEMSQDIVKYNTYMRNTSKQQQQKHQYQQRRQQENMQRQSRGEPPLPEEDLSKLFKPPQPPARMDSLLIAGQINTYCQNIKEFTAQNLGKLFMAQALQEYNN
Method in brief: as §1

FAM105A = target: T3, FAM105A (UniProt Q9NUU6)
T3 sequence (whole entry): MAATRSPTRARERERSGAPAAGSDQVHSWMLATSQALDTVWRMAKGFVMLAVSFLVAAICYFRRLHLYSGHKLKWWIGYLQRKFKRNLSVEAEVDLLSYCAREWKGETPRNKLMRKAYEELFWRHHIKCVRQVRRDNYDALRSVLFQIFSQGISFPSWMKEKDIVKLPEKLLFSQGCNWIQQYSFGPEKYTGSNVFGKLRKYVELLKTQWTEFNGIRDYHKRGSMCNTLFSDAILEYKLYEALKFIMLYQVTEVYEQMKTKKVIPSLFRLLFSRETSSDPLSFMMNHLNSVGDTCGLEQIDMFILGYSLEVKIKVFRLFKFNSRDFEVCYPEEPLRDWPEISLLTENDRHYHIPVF
Method in brief: as §1

OTUB1 = OTUB1 (UniProt Q96FW1)
Chain of OTUB1 (Q96FW1 whole entry): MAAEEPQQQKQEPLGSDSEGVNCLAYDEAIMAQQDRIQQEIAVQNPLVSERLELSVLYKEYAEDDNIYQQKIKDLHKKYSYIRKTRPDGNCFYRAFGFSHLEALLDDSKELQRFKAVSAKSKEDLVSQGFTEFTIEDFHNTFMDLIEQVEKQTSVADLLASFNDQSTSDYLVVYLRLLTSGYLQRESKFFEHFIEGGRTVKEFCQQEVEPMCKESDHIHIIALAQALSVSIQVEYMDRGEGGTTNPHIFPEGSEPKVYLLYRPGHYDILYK
Method in brief: as §1

OTUD4 = target: T4, OTUD4 (UniProt Q01804)
T4 sequence (whole entry): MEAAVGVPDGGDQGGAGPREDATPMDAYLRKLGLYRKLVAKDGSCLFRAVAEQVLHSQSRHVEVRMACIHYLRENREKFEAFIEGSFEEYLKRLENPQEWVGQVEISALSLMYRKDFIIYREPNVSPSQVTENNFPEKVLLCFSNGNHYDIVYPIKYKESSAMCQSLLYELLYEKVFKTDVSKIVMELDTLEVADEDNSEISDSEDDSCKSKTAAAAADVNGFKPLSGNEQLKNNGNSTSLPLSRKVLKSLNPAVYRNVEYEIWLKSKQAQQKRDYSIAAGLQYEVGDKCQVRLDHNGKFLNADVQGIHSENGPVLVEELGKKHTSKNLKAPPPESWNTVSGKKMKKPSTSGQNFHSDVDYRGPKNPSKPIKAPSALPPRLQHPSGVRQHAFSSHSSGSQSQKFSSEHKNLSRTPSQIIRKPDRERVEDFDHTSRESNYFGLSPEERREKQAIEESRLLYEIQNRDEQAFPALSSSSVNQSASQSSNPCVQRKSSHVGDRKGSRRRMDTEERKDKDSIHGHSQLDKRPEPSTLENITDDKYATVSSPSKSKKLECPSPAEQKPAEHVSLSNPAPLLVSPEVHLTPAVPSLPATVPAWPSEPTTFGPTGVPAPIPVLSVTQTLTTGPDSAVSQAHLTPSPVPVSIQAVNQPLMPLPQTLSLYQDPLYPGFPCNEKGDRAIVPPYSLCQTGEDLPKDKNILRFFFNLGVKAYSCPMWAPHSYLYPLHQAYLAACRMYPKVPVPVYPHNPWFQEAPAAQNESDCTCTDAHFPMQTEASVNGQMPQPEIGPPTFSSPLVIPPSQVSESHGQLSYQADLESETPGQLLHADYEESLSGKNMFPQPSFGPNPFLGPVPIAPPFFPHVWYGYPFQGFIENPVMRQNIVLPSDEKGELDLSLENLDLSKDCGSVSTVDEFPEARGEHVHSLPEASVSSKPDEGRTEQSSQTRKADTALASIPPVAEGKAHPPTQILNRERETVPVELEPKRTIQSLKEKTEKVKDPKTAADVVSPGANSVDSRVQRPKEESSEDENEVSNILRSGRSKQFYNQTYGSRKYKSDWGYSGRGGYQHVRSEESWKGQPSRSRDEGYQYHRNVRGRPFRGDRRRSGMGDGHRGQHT
Method in brief: as §1

OTUD5 = target: T5, OTUD5 (UniProt Q96G74)
T5 sequence (whole entry): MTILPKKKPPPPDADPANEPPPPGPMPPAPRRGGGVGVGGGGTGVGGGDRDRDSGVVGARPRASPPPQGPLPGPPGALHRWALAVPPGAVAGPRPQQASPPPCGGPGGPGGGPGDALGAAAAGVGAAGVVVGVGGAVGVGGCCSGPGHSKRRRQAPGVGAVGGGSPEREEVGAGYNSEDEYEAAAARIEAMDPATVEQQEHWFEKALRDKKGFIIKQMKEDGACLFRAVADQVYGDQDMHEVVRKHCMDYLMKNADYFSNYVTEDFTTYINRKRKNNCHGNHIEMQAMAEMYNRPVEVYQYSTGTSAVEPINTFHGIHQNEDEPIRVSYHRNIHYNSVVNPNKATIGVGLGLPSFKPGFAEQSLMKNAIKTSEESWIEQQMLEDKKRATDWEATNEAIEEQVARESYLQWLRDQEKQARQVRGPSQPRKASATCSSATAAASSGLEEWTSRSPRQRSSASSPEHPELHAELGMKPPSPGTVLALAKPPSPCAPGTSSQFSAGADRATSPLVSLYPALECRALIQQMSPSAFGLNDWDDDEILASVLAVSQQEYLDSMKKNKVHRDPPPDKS
Method in brief: as §1

Measured: log2 ratio of Biotin-Ahx-Ub-VS probe labelling

Cl.O=C(CCl)N1CCn2ncc(O)c2C1
inactive: ALG13 0.326 | EIF3F -0.296 | EIF3H 0.21 | FAM105A -0.377 | OTUB1 -0.64 | OTUD4 -0.808 | OTUD5 -0.908
active: ATXN3 -1.69 | BAP1 -2.39
